# In PubChem BioAssay (Tox21):
# Several values for one entry are separate records, joined by “and”; a condition that tells them apart may be missing. Equal entries are not always repeated. Records with an inconclusive call do not appear. Entries that show only a call come without a potency. A structure can be active in one record and inactive in another. Activity calls are given as the source filed them. Unless noted, the call rests on the fitted dose curve; in most records, active means well fitted curve in the direction sought with a large enough effect in the repeat runs; inconclusive means weak or mixed curves; inactive means no such curve, though single readings can be large; an effect the other way counts as inactive or inconclusive.
# Experiments:
# [1] = target: Aryl hydrocarbon receptor (Homo sapiens) (UniProt P35869); test: qHTS assay to identify small molecule that activate the aryl hydrocarbon receptor (AhR) signaling pathway (AID 743085); further: nearly all actives have a fitted effect of over 15% in size; further: potency means the concentration at half of the fitted maximal effect;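 on activation: HG2L7.5c1 human HepG2 liver cells with stably integrated DRE-driven firefly reporter; series mostly up to about 70 µM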
# Aryl hydrocarbon receptor (Homo sapiens), sequence (P35869 whole entry, looked up): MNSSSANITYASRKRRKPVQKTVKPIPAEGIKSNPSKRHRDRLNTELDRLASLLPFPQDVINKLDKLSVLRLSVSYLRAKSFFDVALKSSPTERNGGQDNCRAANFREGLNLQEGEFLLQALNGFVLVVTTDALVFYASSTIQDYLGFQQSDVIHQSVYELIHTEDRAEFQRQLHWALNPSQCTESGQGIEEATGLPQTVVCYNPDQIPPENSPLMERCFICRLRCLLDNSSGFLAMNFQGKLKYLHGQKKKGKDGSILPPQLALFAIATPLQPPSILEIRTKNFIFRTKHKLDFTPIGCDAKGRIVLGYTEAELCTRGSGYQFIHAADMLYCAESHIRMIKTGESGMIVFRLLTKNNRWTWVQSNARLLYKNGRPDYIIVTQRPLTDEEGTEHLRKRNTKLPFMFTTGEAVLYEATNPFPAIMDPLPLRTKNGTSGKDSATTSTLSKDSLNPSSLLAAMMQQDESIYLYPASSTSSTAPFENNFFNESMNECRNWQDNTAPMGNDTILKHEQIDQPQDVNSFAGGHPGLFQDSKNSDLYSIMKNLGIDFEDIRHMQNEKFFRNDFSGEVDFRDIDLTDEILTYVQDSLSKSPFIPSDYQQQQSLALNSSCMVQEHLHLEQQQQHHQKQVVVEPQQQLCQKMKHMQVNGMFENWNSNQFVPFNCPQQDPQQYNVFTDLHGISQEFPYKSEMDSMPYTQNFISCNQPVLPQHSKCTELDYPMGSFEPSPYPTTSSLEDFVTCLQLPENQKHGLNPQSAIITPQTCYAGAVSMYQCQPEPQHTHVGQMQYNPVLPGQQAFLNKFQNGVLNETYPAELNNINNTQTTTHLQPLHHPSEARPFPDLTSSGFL
# How it was run: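 Luminescence read-out: ONE-Glo reagent, 30 min at room temperature, in HG2L7.5c1 HepG2 reporter cells treated 24 h at 37C. Viability was measured beforehand by CellTiter-Fluor fluorescence after 30 min at 37C.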
# [2] = qHTS assay to identify small molecule that activate the aryl hydrocarbon receptor (AhR) signaling pathway - cell viability counter screen (AID 743086); further: nearly all actives have a fitted effect of over 45% in size; further: potency means the concentration at half of the fitted maximal effect
# How it was run: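 HepG2-AhR-luc (HG2L7.5c1) cells, 4000/well, treated 24 h at 37 C with compound; viability measured as CellTiter-Fluor fluorescence after 30 min in the same wells as the luciferase read.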
# [3] = target: Peroxisome proliferator-activated receptor gamma (Homo sapiens) (UniProt P37231); test: qHTS assay to identify small molecule antagonists of the peroxisome proliferator-activated receptor gamma (PPARg) signaling pathway (AID 743191; calls by dose curve; further: nearly all actives have a fitted effect of over 30% in size; further: potency means the concentration at half of the fitted maximal effect)
# Peroxisome proliferator-activated receptor gamma (Homo sapiens), sequence (P37231 whole entry, looked up): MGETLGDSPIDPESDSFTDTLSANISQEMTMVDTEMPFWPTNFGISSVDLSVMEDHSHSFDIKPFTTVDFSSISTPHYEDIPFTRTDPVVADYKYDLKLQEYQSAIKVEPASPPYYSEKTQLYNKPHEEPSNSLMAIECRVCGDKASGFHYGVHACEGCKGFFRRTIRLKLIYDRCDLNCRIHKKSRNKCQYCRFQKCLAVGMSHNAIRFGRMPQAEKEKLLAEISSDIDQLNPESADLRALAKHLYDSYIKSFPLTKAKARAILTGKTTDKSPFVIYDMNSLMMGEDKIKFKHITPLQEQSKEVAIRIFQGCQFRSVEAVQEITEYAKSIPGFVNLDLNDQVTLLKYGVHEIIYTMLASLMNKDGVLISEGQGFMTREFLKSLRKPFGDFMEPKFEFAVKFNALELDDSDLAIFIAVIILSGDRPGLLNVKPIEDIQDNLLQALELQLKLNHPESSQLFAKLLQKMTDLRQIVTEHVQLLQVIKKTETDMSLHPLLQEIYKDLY
# How it was run: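 GeneBLAzer PPARg UAS-bla HEK293H cells, 5 h post-plating, exposed to compounds 17 h at 37C. LiveBLAzer B/G FRET substrate added for 1 h at room temperature; beta-lactamase reporter read by fluorescence intensity.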
# [4] = qHTS assay to identify small molecule antagonists of the peroxisome proliferator-activated receptor gamma (PPARg) signaling pathway - cell viability counter screen (AID 743194); details: Potency: co-treated with 50 nM rosiglitazone unless noted; further: nearly all actives have a fitted effect of over 55% in size; further: potency means the concentration at half of the fitted maximal effect
# How it was run: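 Cytotoxicity counter screen in PPARg-bla HEK293H cells, same wells as reporter assay. Compounds plus 50 nM rosiglitazone (final) for 17 h at 37 C, then viability read by CellTiter-Glo luminescence.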
# [5] = qHTS assay for small molecule agonists of the antioxidant response element (ARE) signaling pathway - cell viability counter screen (AID 743203; calls by dose curve; further: nearly all actives have a fitted effect of over 55% in size; further: potency means the concentration at half of the fitted maximal effect)
# How it was run: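 ARE-bla HepG2 cells were plated, rested 5 h at 37C/5% CO2, then exposed to compounds in DMSO for 16 h. Viability was read as CellTiter-Glo luminescence after 30 min at room temperature, in the same wells as the ARE screen.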
# [6] = qHTS assay for small molecule activators of the heat shock response signaling pathway - cell viability counter screen (AID 743209); further: nearly all actives have a fitted effect of over 50% in size; further: potency means the concentration at half of the fitted maximal effect
# How it was run: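 HSE-bla HeLa cells plated overnight, then exposed to Tox21 compounds (23 nL in DMSO) for 5 h at 37 C. After the bla reporter read, CellTiter-Glo was added in the same wells and luminescence read after 30 min at room temperature.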
# [7] = qHTS assay for small molecule activators of the heat shock response signaling pathway (AID 743210; active means well fitted activation curve with a large enough effect in the signal ratio in the repeat runs, with a control signal flat, not every such curve was filed as active; the % refers to the signal ratio;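 further: HeLa cells with beta-lactamase reporter driven by heat shock elements; series mostly up to about 63 µM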)
# How it was run: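 Quantitative high-throughput format using an engineered HeLa line in which heat shock response elements drive beta-lactamase; after 5 h with compound, cells received a B/G FRET substrate and fluorescence was read.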
# [8] = qHTS assay for small molecule agonists of the antioxidant response element (ARE) signaling pathway (AID 743202; active means well fitted activation curve with a large enough effect in the signal ratio in the repeat runs, not every such curve was filed as active; the % refers to the signal ratio; further: potency means the concentration at half of the fitted maximal effect)
# How it was run: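 Agonist mode reporter screen: HepG2 cells with ARE-controlled beta-lactamase are incubated with test compounds for 16 h at 37 C, and beta-lactamase activity is measured as fluorescence of cleaved B/G FRET substrate.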
# [9] = qHTS assay to identify small molecule agonists of the peroxisome proliferator-activated receptor delta (PPARd) signaling pathway - cell viability counter screen (AID 743211); further: nearly all actives have a fitted effect of over 55% in size; further: potency means the concentration at half of the fitted maximal effect
# How it was run: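 Read-out: CellTiter-Glo luminescence, 30 min RT, measured in the same wells as the beta-lactamase reporter. Cells: GeneBLAzer PPAR delta UAS-bla HEK293H, 3000 cells/well, compound exposure 17 h at 37C.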
# [10] = target: Peroxisome proliferator-activated receptor gamma (Homo sapiens) (UniProt P37231); test: qHTS assay to identify small molecule agonists of the peroxisome proliferator-activated receptor gamma (PPARg) signaling pathway (AID 743094; active means well fitted activation curve with a large enough effect in the signal ratio in the repeat runs, not every such curve was filed as active; the % refers to the signal ratio)
# How it was run: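 GeneBLAzer PPARg UAS-bla HEK293H cells were plated, rested 5 h, then exposed to compounds for 17 h at 37C. Beta-lactamase activity was read by LiveBLAzer B/G FRET substrate fluorescence after 1 h at room temperature.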
Compound,Potency [1],Potency [2],Potency [3],Potency [4],Potency [5],Potency [6],Potency [7],Potency [8],Potency [9],Potency [10]
c1ccc(-c2cccc(-c3ccccc3)c2)cc1,inactive and 61.1 µM (active),inactive,inactive,inactive,inactive,inactive,inactive,–,–,–
CCCCCc1cc(O)cc(O)c1,61.4 µM (active),inactive,24.7 µM (active),inactive,inactive,inactive,inactive,48.8 µM (active) and 48.6 µM (active),inactive,–
O=S(=O)(Oc1ccc(Cl)cc1)c1ccc(Cl)cc1,inactive,inactive,–,inactive,inactive,inactive,inactive,inactive,inactive,–
Nc1ccc(-c2ccccc2)cc1,9.69 µM (active),inactive,–,inactive,inactive,inactive,inactive,inactive and 27.3 µM (active),–,–
O=P(Oc1ccccc1)(Oc1ccccc1)Oc1ccccc1,inactive,inactive,–,–,inactive,inactive,inactive,inactive,24.4 µM (active),–
O=C(CCl)c1ccccc1,inactive,inactive,–,inactive,inactive,inactive and 24.5 µM (active),–,–,inactive,–
Oc1cc(Cl)ccc1Oc1ccc(Cl)cc1Cl,inactive and 21 µM (active),–,–,6.31 µM (active),27.9 µM (active),30.7 µM (active) and 29.8 µM (active),–,–,–,inactive
CC(C)c1ccc(CO)cc1,–,inactive,–,inactive,inactive,inactive,inactive,–,inactive,–
C1=Cc2cccc3cccc1c23,–,inactive,inactive,inactive,inactive,inactive,inactive,–,–,–
CC(C)Oc1cc(-n2nc(C(C)(C)C)oc2=O)c(Cl)cc1Cl,inactive,inactive,–,inactive,inactive and 34.4 µM (active),inactive,–,–,15.5 µM (active),–
COc1ccc(C(CN(C)C)C2(O)CCCCC2)cc1 (stereo not drawn),–,inactive,–,inactive,inactive,inactive,inactive,inactive,inactive,inactive
CCC(C)c1ccc(O)cc1 (stereo not drawn),–,inactive,–,inactive,inactive,inactive,inactive,–,–,–
Cc1cc(C)cc(C)c1,–,inactive,–,inactive,inactive,inactive,inactive,inactive,inactive,–
C=CC(=O)OCCO,–,inactive,–,inactive,inactive,inactive,inactive,–,inactive,–
C=CCc1ccc2c(c1)OCO2,–,inactive,–,inactive,inactive,inactive,inactive,inactive,inactive,inactive
C#CCOS(=O)OC1CCCCC1Oc1ccc(C(C)(C)C)cc1 (stereo not drawn),inactive,inactive,–,2.45 µM (active),inactive,inactive,inactive,–,inactive and 24.5 µM (active),–
N#CCCCl,–,inactive,–,inactive,inactive,inactive,inactive,inactive,inactive,–
O=C(NC(=O)c1c(F)cccc1F)Nc1ccc(Cl)cc1,97.1 nM (active) and 611 nM (active),inactive,–,inactive,inactive,inactive,inactive,–,inactive,–
CC(C)N(C(=O)SCC(Cl)=C(Cl)Cl)C(C)C,–,inactive,–,inactive,inactive,inactive,inactive,inactive,–,–
O=[N+]([O-])c1ccc(O)c([N+](=O)[O-])c1,24.4 µM (active),38.7 µM (active),–,inactive,inactive,inactive,inactive,–,inactive,–
Cc1ccc(N)c(N)c1,–,inactive,–,inactive,inactive,inactive,–,–,–,–
Oc1cc(Cl)c(Cl)cc1Cl,inactive,inactive,–,inactive,inactive,inactive,inactive,–,inactive,–
S=C1NCCN1,inactive,inactive,–,–,inactive,inactive,inactive,–,–,–
CCc1cccc(CC)c1N(COC)C(=O)CCl,inactive,inactive,–,–,inactive,inactive,–,–,inactive,–
c1cc(OCC2CO2)ccc1Cc1ccc(OCC2CO2)cc1 (stereo not drawn),–,inactive,–,–,inactive,inactive,–,61.4 µM (active) and 61.1 µM (active),inactive,–
c1ccc(NNc2ccccc2)cc1,–,inactive,–,inactive,inactive,inactive,inactive,inactive,–,–
CC(C)(c1cc(Cl)c(O)c(Cl)c1)c1cc(Cl)c(O)c(Cl)c1,inactive,inactive,–,49 µM (active) and 24.5 µM (active),–,inactive,–,–,–,–
CNC(=O)Oc1cccc2c1OC(C)(C)O2,inactive,inactive,–,inactive,inactive,inactive,inactive,–,inactive,–
